Assay outcomes deposited in PubChem BioAssay by several laboratories.
Only some compounds are listed: those with a hit (about 1.4% of all), similar ones and a draw of the others.
zVAD death inh = inhibitors of zVAD-triggered necroptosis, primary screen, L929 cells. L929 zVAD necroptosis rescue, ATP luminescence, 24 h; with zVAD 60 µM. viability rescue, % at 10 µM. 220,000 compounds, 0.38% hits. AID 1377, 2008;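 active = activation, scaled between plate controls, above about 75%, limit read from the data; inactive = activation under that limit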;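 note: 0% = zVAD with DMSO and 100% = DMSO alone without zVAD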
TNF death inh = inhibitors of TNF-alpha triggered necroptosis, primary screen, cell-based, Jurkat FADD-/-, single concentration | Jurkat FADD-/- TNF necroptosis rescue, ATP luminescence, 24 h; 0 = TNF only, 100 = no-TNF cells | activation (protection from cell death), % at 10 µM | 220,000 compounds, 0.068% hits;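 active = activation, meaning protection from cell death, of at least 50% relative to plate controls; inactive = activation below 50%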;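 note: necroptosis triggered by 40 ng/mL TNF-alpha added together with compound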
V-ATPase pHluor = regulators of yeast V-ATPase proton pumping, primary screen, pHLuorin cytosolic pH fluorescence; response, % at 10 µM; S. cerevisiae; 350,000 compounds, 0.37% hits; in the data active = response mostly above about 7.3%, no sharp cut-off; inactive = mostly below about 5.4%; note: actives read high
Wee1 degr inh = Wee1 degradation inhibitors, primary screen, cell-based, HeLa, Wee1K328M-luciferase, luminescence; Wee1-like protein kinase (Homo sapiens), P30291; HeLa Luc-Wee1K328M stability; 100% = proteasome inhibitor MG132 effect; reporter increase, % at 5 µM; 220,000 compounds, 1.2% hits; AID 1321, 2008;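 active = activation above the mean of all tested compounds plus 3 SD, set per screening run, cut at about 8.8% in these data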;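 note: cells exposed to compound for 20 h before luminescence read; 0% = DMSO alone and 100% = MG132 at 30 µM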
Target sequence (P30291 whole entry K328M): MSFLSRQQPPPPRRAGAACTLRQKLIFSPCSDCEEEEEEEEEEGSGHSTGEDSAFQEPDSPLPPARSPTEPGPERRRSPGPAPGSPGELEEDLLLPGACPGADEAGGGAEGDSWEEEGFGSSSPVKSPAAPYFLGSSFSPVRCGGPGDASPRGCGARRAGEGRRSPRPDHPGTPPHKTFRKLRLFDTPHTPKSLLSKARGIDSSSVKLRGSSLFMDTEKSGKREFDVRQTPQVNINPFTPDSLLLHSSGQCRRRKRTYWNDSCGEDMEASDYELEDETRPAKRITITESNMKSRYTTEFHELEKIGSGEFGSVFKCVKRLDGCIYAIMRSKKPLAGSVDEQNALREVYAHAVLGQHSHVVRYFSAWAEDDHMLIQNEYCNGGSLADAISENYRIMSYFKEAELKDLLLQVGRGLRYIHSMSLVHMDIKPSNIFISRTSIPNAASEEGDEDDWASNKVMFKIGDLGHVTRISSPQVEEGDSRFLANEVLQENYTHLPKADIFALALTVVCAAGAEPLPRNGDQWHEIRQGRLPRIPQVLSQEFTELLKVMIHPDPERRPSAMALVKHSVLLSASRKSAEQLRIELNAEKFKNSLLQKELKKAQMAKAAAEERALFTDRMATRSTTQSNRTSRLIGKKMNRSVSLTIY
HSV augment = enhancers of HSV replication in host cells, fold increase, host cell viability; maximum fold increase; HSV replication augmentation in cells; 220,000 compounds, 0.005% hits; AID 1956, 2009; in the data active = maximum fold increase above about 1.5; inconclusive = no clear call, values can overlap the other calls; tested in PC3 cells
zVAD death conf = inhibitors of zVAD-triggered necroptosis in L929, confirmation, L929 cells, duplicate runs; shares compounds with zVAD death inh; L929 zVAD-induced necroptosis rescue, ATP luminescence, 24 h; activation (protection from necroptosis), % at 10 µM; 760 compounds, 16% hits; AID 463117, 2010;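 active = mean protection from necroptosis of at least 50% over duplicate tests; inactive = mean protection below 50%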;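 note: 0% = cells with zVAD alone and 100% = vehicle cells without zVAD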
The depositor's hits bear a star; i = inactive; u = inconclusive; x = no result shown.

SMILES	zVAD death inh	TNF death inh	V-ATPase pHluor	Wee1 degr inh	HSV augment	zVAD death conf
COCCn1c(=NC(=O)/C=C/c2ccccc2)sc2cc(NC(C)=O)ccc21	81*	-4	3	1	i	7
Cn1c(C(=O)NCc2ccccn2)cc2c(=O)n(C)c3ccccc3c21	89*	1	-2	-2	i	3
O=C(Cc1ccc(Cl)cc1Cl)OCC(=O)N1CCN(C(=O)c2ccco2)CC1	76*	0	2	-1	i	3
O=C(O)c1ccccc1Nc1cc(Cl)c2nonc2c1[N+](=O)[O-]	x	x	0	x	x	x
O=S(=O)(CC(CN1CCCC1)N1CCCC1)c1ccc2ccccc2c1 (stereo not drawn)	82*	-11	0	-2	i	46
Cc1ccc(C(=O)OCC(=O)NCc2cccs2)cc1C	-1	0	1	2	i	x
Cc1nonc1NC(=O)CSc1nc2cc(Cl)ccc2c2c1CCCC2	3	1	-2	1	i	x
Cn1nc(C(C)(C)C)cc1NC(=O)Nc1ccc(Cl)cc1	82*	6	x	0	i	55*
Cc1cccc(NC(=O)Nc2ccc(C)c(C)c2)n1	75*	-1	-2	6	i	6
Cc1cccc(NC(=O)C2CCN(S(=O)(=O)c3c(C)c(C)cc(C)c3C)CC2)n1	x	x	2	x	x	x
Cc1ccccc1NS(=O)(=O)c1cc2c3c(c1)CC(=O)N3CCC2	x	x	0	x	x	x
Cc1cc(C(=O)N/N=C/C=C/c2cccc([N+](=O)[O-])c2)n[nH]1	87*	19	2	-2	i	1
Nc1c(C(=O)OCC2CCCO2)c2nc3ccccc3nc2n1-c1ccc2c(c1)OCCO2 (stereo not drawn)	93*	-7	x	7	i	2
O=C(Nc1ccc(N2CCCCC2)cc1)C(Cl)c1ccccc1 (stereo not drawn)	77*	13	-1	8	i	7
CNC(=O)c1cc2c(s1)CCCCCC2	1	-2	1	1	i	x
Brc1ccc2[nH]c3c(NCc4ccccn4)ncnc3c2c1	75*	8	1	-2	i	2
Clc1ccc(/C=N/Nc2ncnc3nc[nH]c23)cc1	78*	-10	3	1	i	43
Cc1cc(NC(=O)CSc2nc3c(cnn3-c3cccc(Cl)c3)c(=O)[nH]2)no1	x	x	-1	x	x	x
COc1ccc(-c2cc(=O)c3cc(O)ccc3o2)cc1	76*	-2	2	0	i	30
O=C(Cn1nnc(-c2ccccc2)n1)Nc1ccc2c(c1)OCO2	0	1	-4	0	i	x
O=C(N1CCCCC1)C1(S(=O)(=O)c2ccccc2)CC=CC1	x	x	1	x	x	x
O=C(N/C(=C/c1cccs1)C(=O)N1CCOCC1)c1ccccc1	0	1	0	1	i	x
C=CCn1c(SCc2ccc(C(=O)Nc3nccs3)cc2)nnc1-c1ccc(C)c(Cl)c1	103*	9	-1	-4	i	60*
CC(C)c1ccc(-n2cnn(-c3ncccc3[N+](=O)[O-])c2=O)cc1	78*	2	-1	4	i	1
Nc1ccc(-c2nc3cc([N+](=O)[O-])ccc3o2)cc1	4	-4	0	2	i	x
SMILES	zVAD death inh	TNF death inh	V-ATPase pHluor	Wee1 degr inh	HSV augment	zVAD death conf
Cc1ccc(S(=O)(=O)N(CC(=O)NCC2CCCO2)Cc2ccc(F)cc2)cc1 (stereo not drawn)	x	x	3	x	x	x
COc1ccc(NC(=O)Nc2cccc(C(F)(F)F)c2)cn1	77*	4	0	-1	i	4
CCC(=O)Nc1cccc(C(=O)Nc2nccs2)c1	86*	9	-2	0	i	20
COc1ccc(C(=O)NNC(=O)Nc2ccc(Cl)cc2)cc1	81*	1	2	-2	i	2
COc1ccc(Nc2nc(OC)nc(N3CCOCC3)n2)cc1	13	1	1	-1	i	x
O=C(CSc1ccccn1)Nc1ccc(Cl)cn1	-1	9	-2	0	i	x
C=CCn1c(CCCOc2ccc(Cl)cc2Cl)nnc1SCC(=O)Nc1nccs1	0	2	-3	1	i	x
Cc1ccc(S(=O)(=O)N2CCN(c3ccccc3)CC2)cc1	x	x	3	x	x	x
CCCCOC(=O)c1ccc(NC(=O)C(=O)NCc2ccncc2)cc1	1	-1	0	-2	i	x
Nc1ncnc2oc(-c3ccco3)c(-c3ccco3)c12	79*	-9	-2	-1	i	36
Fc1ccc(NC(=S)N2CCCC(c3ccccc3)=N2)cc1	0	1	0	-1	i	x
c1ccc(CN=C2NN=C(c3ccccc3)CS2)cc1	2	16	1	0	i	x
CC(C)(C)n1nc2c(c1NC(=O)c1cc3ccccc3o1)CS(=O)(=O)C2	2	0	0	4	i	x
CCCC(=O)Nc1nc2ccc(S(N)(=O)=O)cc2s1	80*	0	-1	3	i	1
CN(C)/C=C/C(=O)c1ccc(-n2cccc2)cc1	77*	0	1	2	i	3
O=C(C1=NNCC1c1ccc(Cl)cc1)C1CO1 (stereo not drawn)	89*	57*	6	1	i	94*
Nc1c2c(=O)oc(-c3ccccc3)cc2nn1-c1ccccc1	90*	-15	4	2	x	27
COC(=O)Cn1c(O)c(N=NC(=O)CNC(=O)c2ccncc2)c2ccccc21	x	x	0	x	x	x
O=C(COc1cccnc1[N+](=O)[O-])Nc1cccc2ccccc12	x	x	-1	x	x	x
O=C(Cn1c(CO)nc2ccccc21)NCCc1ccc(F)cc1	1	0	-3	5	i	x
CCN(CC)C(=O)CSc1nnc(-c2c[nH]c3ccccc23)o1	x	x	1	x	x	x
O=c1[nH]c2ccccc2nc1-c1ccccc1	3	2	-1	-1	i	x
O=c1[nH]c(-c2ccccc2)c(-c2ccccc2)o1	x	x	-2	x	x	x
CCOc1ccc(NC(=S)NNC(=S)Nc2cccc(C(F)(F)F)c2)cc1	74	3	1	0	i	x
CCOc1ccccc1-n1c(SCC(=O)Nc2ccc(CC)cc2)nc2n[nH]c(C)c2c1=N	80*	-3	x	3	i	43
O=C(CC(=O)N1CCOCC1)N1CCOCC1	x	x	-2	x	x	x
Oc1ccccc1N=Cc1c(O)ccc2ccccc12	84*	-6	1	1	i	12
O=C(Cn1nnc(-c2ccncc2)n1)Nc1ccc2c(c1)CCC2	81*	1	4	-2	i	39
